Experiment [1] in a line: Nuclear factor erythroid 2-related factor 2/antioxidant responsive element (Nrf2/ARE) small molecule agonists: qHTS cell viability counter screen in human keratinocytes (AID 1919968; active means well fitted curve in the direction sought with a large enough effect in the repeat runs; an effect the other way counts as inactive or inconclusive; further: nearly all actives have a fitted effect of over 55% in size). In short, it runs like this: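 CellTiter-Fluor fluorescence, read 1 h after reagent, gave viability in the same wells as the ARE-luciferase assay. KeratinoSens cells (1,500/well) had 23 h compound exposure at 37 C/5% CO2 following 5 h plating.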
(In general: In qHTS, concentration-response curves come from the screen itself.)

The nature of experiment [2]: Nuclear factor erythroid 2-related factor 2/antioxidant responsive element (Nrf2/ARE) small molecule agonists: luciferase reporter gene qHTS assay in human keratinocytes (AID 1919969). Further: nearly all actives have a fitted effect of over 35% in size. Further: potency means the concentration at half of the fitted maximal effect.
Experiment [3] addresses Gonadotropin-releasing hormone receptor (Homo sapiens) (UniProt P30968). Nature of the experiment: Human gonadotropin-releasing hormone receptor (GnRHR) small molecule agonists, calcium flux assay in GnRHR-HEK293 cells (AID 1920063). Further: nearly all actives have a fitted effect of over 35% in size. In short, it runs like this:
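Agonist mode: compounds at 15 concentrations, in triplicate, went onto calcium dye-loaded GnRHR-HEK293 cells. Intracellular calcium was then followed as 480/540 nm fluorescence at 1 s intervals over 3 min.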
In general terms: A change in cytosolic calcium serves as a functional read-out for many receptors and channels.

The target of experiment [4] is KiSS-1 receptor (Homo sapiens) (UniProt Q969F8). Briefly: Human kisspeptin (KISS1R) small molecule agonists, calcium flux assay in KISS1R-HEK293 cells (AID 1920064; active means well fitted curve in the direction sought with a large enough effect in the repeat runs; an effect the other way counts as inactive or inconclusive). Put shortly:
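Agonist mode: intracellular calcium rise tracked at 1 s intervals over 3 min (480/540 nm) immediately after compound addition to dye-loaded KISS1R-HEK293 stable cells. Each compound tested at 15 concentrations in triplicate.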

Experiment [5] can be described thus: G protein-coupled receptor (GPCR) small molecule agonists, calcium flux assay: HEK293 wild type cell line counter screen (AID 1920065). In short, it runs like this:
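Calcium flux counter screen: compound added in agonist mode at 15 concentrations in triplicate to dye-loaded parental HEK293 cells. Fluorescence (480/540) read kinetically for 3 min; ATP served as positive control.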

A short description of experiment [6]: p53 small molecule agonists, cell-based qHTS assay with human liver microsomes: qHTS cell viability counter screen (AID 1963579). Further: nearly all actives have a fitted effect of over 45% in size. Put shortly:
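Tox21 library compounds, delivered from DMSO stocks, were tested on p53RE-bla cells together with 0.5 mg/mL human liver microsomes and 0.5 mg/mL NADPH (final) over 16 h at 37 C; CellTiter-Glo luminescence served as the cytotoxicity measure.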

Experiment [7] is described as follows: p53 small molecule agonists, cell-based qHTS assay with rat liver microsomes: qHTS cell viability counter screen (AID 1963580). Further: nearly all actives have a fitted effect of over 45% in size. Put shortly: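 Rat liver microsome (0.5 mg/mL final) and NADPH (0.5 mg/mL final) co-incubation with compounds for 16 h at 37 C on HCT-116 p53RE-bla cells; cytotoxicity taken from intracellular ATP luminescence.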
A short description of experiment [8]: p53 small molecule agonists, cell-based qHTS assay: qHTS cell viability counter screen (AID 1963581). Further: nearly all actives have a fitted effect of over 45% in size. Put shortly: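 Counter screen read by CellTiter-Glo luminescence (ATP content, 30 min at room temperature), run in the same wells as the beta-lactamase reporter read. HCT-116 p53RE-bla cells saw compounds for 16 h at 37 C.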
The target of experiment [9] is 5-hydroxytryptamine receptor 2A (Homo sapiens) (UniProt P28223). Nature of the experiment: 5-hydroxytryptamine receptor 2A (HTR2A) small molecule agonists, cell-based qHTS assay (AID 1963587). Further: nearly all actives have a fitted effect of over 30% in size. Put shortly: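 Kinetic calcium-flux fluorescence (2 min, 1 sec intervals) after compound addition in agonist mode. HTR2A-CHO cells were cultured 18 h, then dye-loaded 1 h at 37 C.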
5-hydroxytryptamine receptor 2A (Homo sapiens), sequence (P28223 whole entry, looked up): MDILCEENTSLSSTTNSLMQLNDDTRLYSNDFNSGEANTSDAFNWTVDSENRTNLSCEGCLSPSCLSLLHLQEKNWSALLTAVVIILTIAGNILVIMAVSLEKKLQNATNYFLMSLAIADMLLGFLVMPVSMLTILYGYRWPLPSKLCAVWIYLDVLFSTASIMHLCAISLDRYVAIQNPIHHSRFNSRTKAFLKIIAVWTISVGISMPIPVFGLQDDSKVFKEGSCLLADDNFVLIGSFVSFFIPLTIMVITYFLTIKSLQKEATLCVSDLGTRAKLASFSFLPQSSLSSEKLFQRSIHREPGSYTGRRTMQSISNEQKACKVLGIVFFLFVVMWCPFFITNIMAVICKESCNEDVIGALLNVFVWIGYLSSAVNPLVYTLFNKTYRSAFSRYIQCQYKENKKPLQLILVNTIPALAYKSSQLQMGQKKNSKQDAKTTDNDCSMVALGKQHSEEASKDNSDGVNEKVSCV

Experiment [10] has as its target Muscarinic acetylcholine receptor M1 (Homo sapiens) (UniProt P11229). Briefly: Cholinergic receptor muscarinic 1 (CHRM1) small molecule antagonists, cell-based qHTS assay (AID 1963588). Further: nearly all actives have a fitted effect of over 40% in size. In short, it runs like this:
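Compounds were tested at 15 concentrations in three independent runs. Dye-loaded CHRM1-CHO cells were exposed 5 min at room temperature before stimulation by acetylcholine added at 50nM. Intracellular calcium was read kinetically on FDSS for 3 min.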

For experiment [11] the target is unchanged. Briefly: Cholinergic receptor muscarinic 1 (CHRM1) small molecule agonists, cell-based qHTS assay (AID 1963589). Further: nearly all actives have a fitted effect of over 35% in size. In short, it runs like this: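 Agonist-mode calcium-flux screen: compounds at 15 concentrations, three independent runs, were pin-transferred onto dye-loaded human CHRM1-CHO cells. Fluorescence was then recorded kinetically every second over minutes.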

Experiment [12] is described as follows: cAMP Responsive Elements (CRE) small molecule agonists, cell-based qHTS assay (AID 1963590). In short, it runs like this: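 Agonist mode: compound added to CRE-bla HEK 293T cells (2,000/well, 18 h after plating) for 3 h at 37 C/5% CO2. Reporter activity detected via FRET beta-lactamase substrate, 2 h room-temperature loading.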
Experiment [13] addresses Beta-2 adrenergic receptor (Homo sapiens) (UniProt P07550). Nature of the experiment: Adrenergic beta2 receptor (ADRB2) small molecule antagonists, cell-based qHTS assay (AID 1963592). Further: series mostly up to about 92 µM; nearly all actives have a fitted effect of over 50% in size. In short, it runs like this: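 Assay format: CHO-ADRB2 cells, 18-20hr seeding at 37C/5% CO2, then compound plus 1nM isoproterenol agonist mix for 0.5hr RT. Homogeneous time-resolved fluorescence cAMP detection after 1hr, expressed as 665/615 nm ratio.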

For experiment [14], the target named is D(2) dopamine receptor (Homo sapiens) (UniProt P14416). Nature of the experiment: Dopamine D2 receptor (DRD2) small molecule antagonists, cell-based qHTS assay (AID 1963595; active means well fitted inhibition curve with a large enough effect in the signal ratio in the repeat runs, with a control signal flat; the % refers to the signal ratio). In short, it runs like this:
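HEK293 cells stably expressing DRD2 were preincubated with 0.1 mM Ro20-1724, then with compound for 10 min at room temperature. Cells were stimulated with 200 nM NKH477 plus 12 nM quinpirole for 30 min, and cAMP was read by HTRF.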

Experiment [15] is described as follows: cAMP Responsive Elements (CRE) small molecule antagonists, cell-based qHTS assay (AID 1963591; active means well fitted inhibition curve with a large enough effect in the signal ratio in the repeat runs, not every such curve was filed as active; the % refers to the signal ratio). In short, it runs like this: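 Antagonist mode: compounds are added alongside the adenylyl cyclase activator NKH477 (0.25 uM final) to CRE-bla HEK293T cells for 3 h. LiveBLAzer FRET substrate, 2 h at room temperature, reports bla expression.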
In experiment [16] the target is Beta-2 adrenergic receptor (Homo sapiens) (UniProt P07550). Briefly: Adrenergic beta2 receptor (ADRB2) small molecule agonists, cell-based qHTS assay (AID 1963593).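 Further: CHO cells stably overexpressing human ADRB2.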 Put shortly: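 CHO cells stably over-expressing ADRB2 were plated overnight at 37C, then dosed with compounds plus a stimulation mix containing 100uM IBMX and 25uM Ro-20-1724 for 0.5hr at room temperature. cAMP was measured by HTRF competition, 1hr.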
Beta-2 adrenergic receptor (Homo sapiens), sequence (P07550 whole entry, looked up): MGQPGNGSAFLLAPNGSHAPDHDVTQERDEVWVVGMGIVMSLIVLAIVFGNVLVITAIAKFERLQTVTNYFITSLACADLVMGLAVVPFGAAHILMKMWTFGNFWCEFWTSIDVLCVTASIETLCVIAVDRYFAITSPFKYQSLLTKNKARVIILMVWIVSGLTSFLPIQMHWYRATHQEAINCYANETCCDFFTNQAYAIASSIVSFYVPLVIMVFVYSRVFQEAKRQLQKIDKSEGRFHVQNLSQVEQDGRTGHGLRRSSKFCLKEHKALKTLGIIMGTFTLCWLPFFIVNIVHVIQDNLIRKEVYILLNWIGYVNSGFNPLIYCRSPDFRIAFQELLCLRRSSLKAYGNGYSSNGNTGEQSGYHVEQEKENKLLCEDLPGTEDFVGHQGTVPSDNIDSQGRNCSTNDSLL

Experiment [17] has as its target D(2) dopamine receptor (Homo sapiens) (UniProt P14416). Nature of the experiment: Dopamine D2 receptor (DRD2) small molecule agonists, cell-based qHTS assay (AID 1963594). Further: nearly all actives have a fitted effect of over 35% in size. In short, it runs like this: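 cAMP accumulation in DRD2-HEK293 cells measured by HTRF after 1 h detection; compounds added 10 min before NKH477 (200nM […]) forskolin-analogue stimulation, 30 min at room temperature, with Ro20-1724 present at 0.1 mM final.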

Experiment [18] concerns the target 5-hydroxytryptamine receptor 2A (Homo sapiens) (UniProt P28223). Briefly: 5-hydroxytryptamine receptor 2A (HTR2A) small molecule antagonists, cell-based qHTS assay (AID 1963586). Further: nearly all actives have a fitted effect of over 45% in size. In short, it runs like this:
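CHO cells stably expressing human HTR2A were plated for 18 h at 37 C, then loaded with calcium dye for 1 h. Compounds were preincubated 5 min at room temperature before DOI (4 nM solution) was added. Kinetic fluorescence was read for 3 min.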

Values without a mark were called inactive. Records with an inconclusive call do not appear. The source made the active and inactive calls. Unless noted, the call rests on the fitted dose curve.

D(2) dopamine receptor (Homo sapiens), sequence (P14416 whole entry, looked up): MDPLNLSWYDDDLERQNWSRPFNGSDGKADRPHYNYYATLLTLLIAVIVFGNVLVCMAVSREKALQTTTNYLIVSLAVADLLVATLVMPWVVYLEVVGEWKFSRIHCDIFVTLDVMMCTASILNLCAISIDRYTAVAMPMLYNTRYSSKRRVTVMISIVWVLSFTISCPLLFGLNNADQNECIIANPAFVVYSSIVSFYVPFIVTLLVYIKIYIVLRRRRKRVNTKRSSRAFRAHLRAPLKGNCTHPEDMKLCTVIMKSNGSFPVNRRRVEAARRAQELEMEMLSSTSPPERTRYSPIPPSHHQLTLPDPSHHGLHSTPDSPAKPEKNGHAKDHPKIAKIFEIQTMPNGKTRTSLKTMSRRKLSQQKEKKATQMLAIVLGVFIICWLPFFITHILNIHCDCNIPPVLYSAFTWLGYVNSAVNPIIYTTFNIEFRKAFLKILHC
KiSS-1 receptor (Homo sapiens), sequence (Q969F8 whole entry, looked up): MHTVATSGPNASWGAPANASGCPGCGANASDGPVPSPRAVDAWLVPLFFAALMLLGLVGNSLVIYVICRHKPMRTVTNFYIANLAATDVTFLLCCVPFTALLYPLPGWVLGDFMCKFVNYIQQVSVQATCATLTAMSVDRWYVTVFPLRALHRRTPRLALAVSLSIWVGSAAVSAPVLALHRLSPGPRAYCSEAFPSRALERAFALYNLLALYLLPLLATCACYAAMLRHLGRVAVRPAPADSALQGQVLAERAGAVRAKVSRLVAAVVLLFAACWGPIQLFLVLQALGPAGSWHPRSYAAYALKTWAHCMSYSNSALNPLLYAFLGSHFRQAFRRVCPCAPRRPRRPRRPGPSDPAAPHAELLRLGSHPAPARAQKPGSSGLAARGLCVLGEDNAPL
Gonadotropin-releasing hormone receptor (Homo sapiens), sequence (P30968 whole entry, looked up): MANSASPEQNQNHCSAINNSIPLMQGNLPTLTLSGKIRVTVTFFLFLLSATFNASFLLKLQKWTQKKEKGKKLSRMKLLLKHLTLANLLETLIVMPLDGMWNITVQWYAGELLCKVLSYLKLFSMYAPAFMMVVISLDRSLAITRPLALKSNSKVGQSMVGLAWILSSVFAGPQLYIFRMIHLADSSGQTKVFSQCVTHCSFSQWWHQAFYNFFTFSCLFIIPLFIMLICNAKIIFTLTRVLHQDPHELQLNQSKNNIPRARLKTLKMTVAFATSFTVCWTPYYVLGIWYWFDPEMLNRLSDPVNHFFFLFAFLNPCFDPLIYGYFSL
Muscarinic acetylcholine receptor M1 (Homo sapiens), sequence (P11229 whole entry, looked up): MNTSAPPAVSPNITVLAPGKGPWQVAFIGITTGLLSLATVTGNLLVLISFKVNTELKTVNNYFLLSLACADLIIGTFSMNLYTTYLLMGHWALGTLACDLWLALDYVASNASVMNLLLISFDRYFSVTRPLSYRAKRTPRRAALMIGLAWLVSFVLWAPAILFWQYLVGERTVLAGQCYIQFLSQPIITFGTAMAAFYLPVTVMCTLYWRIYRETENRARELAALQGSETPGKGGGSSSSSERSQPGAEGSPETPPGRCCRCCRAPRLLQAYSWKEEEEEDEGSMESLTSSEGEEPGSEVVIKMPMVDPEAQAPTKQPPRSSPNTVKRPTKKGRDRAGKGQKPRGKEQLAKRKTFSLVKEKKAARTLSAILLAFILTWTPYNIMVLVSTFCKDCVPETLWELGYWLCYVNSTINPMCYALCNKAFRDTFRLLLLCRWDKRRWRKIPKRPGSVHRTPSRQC

As for `O=C(NS(=O)(=O)/C=C/c1cccs1)c1ccc(F)cc1Br`, the Potency entry in experiment [1], in experiment [3], in experiment [4], in [5], in [6] and in experiment [7] was “inactive” in each case. Also, the Potency entry in experiment [8], in experiment [9], in [10], in experiment [11], in experiment [12] and in experiment [13] was “inactive” each time. In addition, the Potency entry in experiment [14] was “inactive”. Further, the Potency in experiment [2] was 27.3 µM (active).

In the case of `FB(F)F`, the Potency result in [1], in experiment [2], in experiment [3], in experiment [4], in [5] and in [6] was “inactive” in each case. The Potency result in [7], in experiment [8], in [9], in experiment [10], in experiment [11] and in [12] was “inactive” throughout. The Potency entry in experiment [15], in [13], in experiment [16], in experiment [17] and in [14] was “inactive” throughout.

Consider `C=CCOC(=O)COCCC(C)C`, for which the Potency result in experiment [1], in experiment [2], in [3], in experiment [4], in experiment [5] and in experiment [6] was “inactive” in each case. Further, the Potency result in experiment [7], in experiment [8], in experiment [9], in experiment [10], in experiment [11] and in experiment [12] was “inactive” throughout. Moreover, the Potency result in [15], in [13], in [17] and in [14] was “inactive” throughout.

Consider `CC(=O)Nc1ccc(OCCOCCOc2ccc(NC(C)=O)cc2)cc1`, for which the Potency entry in [1], in experiment [2], in experiment [3], in experiment [4], in experiment [5] and in experiment [6] was “inactive” throughout. In addition, the Potency result in experiment [7], in experiment [8], in [18], in experiment [10], in experiment [11] and in [12] was “inactive” in each case. Also, the Potency entry in experiment [15], in experiment [13], in [16], in experiment [17] and in [14] was “inactive” throughout.

For the compound `C=Cc1ccc(C(C)(C)C)cc1`, the Potency result in experiment [1], in experiment [2], in [3], in experiment [4], in experiment [5] and in experiment [6] was “inactive” in each case. Also, the Potency result in experiment [7], in experiment [8], in [9], in experiment [10], in [11] and in [12] was “inactive” throughout. For the same compound, the Potency result in experiment [15], in experiment [13], in experiment [16], in experiment [17] and in experiment [14] was “inactive” throughout.

As for `CCC(C)OC(C)CC` (configuration not stated), the Potency entry in [1], in experiment [2], in [3], in [4], in [5] and in experiment [6] was “inactive” each time. Also, the Potency result in [7], in experiment [8], in [9], in experiment [10], in [11] and in [12] was “inactive” in each case. The Potency result in [15], in experiment [13], in experiment [16] and in [17] was “inactive” each time.

For `c1ccc2c(c1)CCCC2C1=NCCN1` (configuration not stated), the Potency result in experiment [1], in experiment [2], in [3], in [4], in experiment [5] and in experiment [6] was “inactive” throughout. Moreover, the Potency entry in [7], in experiment [8], in experiment [18], in experiment [10], in [11] and in [15] was “inactive” throughout. Further, the Potency result in experiment [13], in experiment [16] and in [17] was “inactive” throughout.

(Values after PubChem BioAssay (Tox21).)
